A short description of assay [1]: inhibitors of TNFa-induced NFkB p65 translocation, primary screen, imaging, HUVEC, MLSMR starter and 10KST1 sets (AID 438;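 active = inhibition above 20% together with a positive visual image hit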;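 also: compound added about 3h40 before a 20 min TNFalpha stimulation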;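 as to inhibition: signal is the nuclear over cytoplasmic p65 intensity ratio per well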). The conditions noted are these: HUVEC TNFa-induced p65 nuclear translocation; cell count: measured here: nuclei count (cytotoxicity indicator), at 2.08 µM; inhibition: at 2 µM, stronger effect = higher value, 0% TNFa-plus-vehicle, 100% no-TNFa wells.
A short description of assay [2]: reduction of polyQ htt aggregates in cells – imaging, exon1htt(103Q)mCFP cells, high-content imaging, primary screen (AID 483;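 active = visual image review flags a hit and inhibition of aggregation exceeds 20%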;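 also: compound exposure lasted 3 days before fixation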;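 as to nuclei count: percent of the per-plate median nuclei count of sample wells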). The conditions noted are these: exon1htt(103Q)mCFP cell line, aggregate imaging, at 2 µM; inhibition of aggregation: stronger effect = higher value; nuclei count: measured here: cell count, toxicity.
Assay [3] in a line: endothelial E-selectin expression blockers – imaging, HUVEC, immunofluorescence, MLSMR starter and 10KST1 sets, primary screen (AID 487;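 active = visually confirmed hit in the image check and inhibition above 20%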;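 as to inhibition: signal is fraction of cell area covered by stained E-selectin grains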;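 as to nuclei count: 100% = median nuclei count of all wells on the same plate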). Conditions: HUVEC TNFalpha-induced E-selectin immunofluorescence imaging, at 2 µM; inhibition: stronger effect = higher value; nuclei count: measured here: cell number, toxicity.
The target of assay [4] is Voltage-gated potassium channel subunit beta-2 (Rattus norvegicus) (UniProt P62483). The assay is described as follows: inhibitors of rat Kvbeta2 reductase activity – biochemical, NADPH fluorescence, primary screen (AID 622;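 active = fluorescence slope higher than the sample average by over 3 SD, cut at about -0.22 in these data, passing the limit was not always enough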;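 also: slope of raw intensity against log time taken from 70 to 1610 s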). Conditions: recombinant KvBeta, 4-cyanobenzaldehyde reduction, at 10 µM, stronger effect = higher value.
For assay [5] the target is unchanged. The assay is described as follows: enhancers of rat Kvbeta2 NADPH turnover – biochemical, NADPH fluorescence, primary screen (AID 623;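 active = NADPH fluorescence slope more negative than the mean of all samples by about 3 SD, 99.7% confidence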;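 also: fluorescence intensity change per second fitted from 20 to 320 s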). The conditions noted are these: Recombinant KvBeta, NADPH fluorescence decrease slope, 10 min; at 10 µM; stronger effect = lower value.
For assay [6], the target named is Alpha-2C adrenergic receptor (Homo sapiens) (UniProt P18825). The experiment in a line: compounds altering alpha2C-coupled GIRK flux – cell-based, HEK293 alpha2C/GIRK1/2, thallium flux, primary screen (AID 624).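 Also: slope of fluorescence ratio to pre-addition baseline per second over 15 to 24 s.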 Conditions: thallium flux BTC fluorescence, at 10 µM, actives lie on both sides.
Assay [7] in a line: blockers of RIG-like receptor reporter activation – cell-based, Sendai virus stimulus, luciferase, 10K MLSCN set, TLR/RLR signaling modifier project, primary screen (AID 602276;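 active = inhibition at or above 50% at 10 µM; inactive = inhibition below 50%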;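 also: firefly luciferase from ISG56 promoter only with Renilla not read in this screen; 0% = Sendai virus plus DMSO and 100% = medium plus DMSO without virus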). Conditions: HEK293 RL24 IRF3 luciferase reporter, at 10 µM, stronger effect = higher value. In general terms: Reporter assays use an easily measured gene product as a stand-in for the process of interest.
Assay [8] in a line: TLR3 IRF3 reporter activation blockers – cell-based, poly I:C stimulus, luciferase, 10K MLSCN set, primary screen (AID 602277;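 active = inhibition of the reporter signal at or above 50%; inactive = inhibition below 50%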). Conditions: HEK293-TLR3 RL24 IRF3 luciferase reporter, at 10 µM, stronger effect = higher value.

Active and inactive are the calls of the source.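 The calls were made as follows, unless noted: active = fluorescence slope after compound addition differing from the mean of all screened samples at 99.7% confidence, in either direction; inactive = the rest.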

The inhibition is the relative decrease from the control value, in per cent.

Alpha-2C adrenergic receptor (Homo sapiens), sequence (P18825 whole entry, looked up): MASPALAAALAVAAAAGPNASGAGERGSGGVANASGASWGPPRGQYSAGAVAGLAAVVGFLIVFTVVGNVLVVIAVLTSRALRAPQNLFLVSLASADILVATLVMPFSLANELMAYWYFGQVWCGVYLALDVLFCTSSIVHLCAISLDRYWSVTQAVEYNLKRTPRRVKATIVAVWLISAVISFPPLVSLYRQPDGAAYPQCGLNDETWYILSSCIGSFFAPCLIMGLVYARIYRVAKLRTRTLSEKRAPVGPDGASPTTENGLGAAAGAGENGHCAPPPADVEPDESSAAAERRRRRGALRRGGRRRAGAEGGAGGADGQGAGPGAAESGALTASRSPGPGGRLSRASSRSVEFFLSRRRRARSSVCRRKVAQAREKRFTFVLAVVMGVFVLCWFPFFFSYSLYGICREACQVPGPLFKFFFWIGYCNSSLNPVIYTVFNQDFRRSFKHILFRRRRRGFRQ
Voltage-gated potassium channel subunit beta-2 (Rattus norvegicus), sequence (P62483 whole entry, looked up): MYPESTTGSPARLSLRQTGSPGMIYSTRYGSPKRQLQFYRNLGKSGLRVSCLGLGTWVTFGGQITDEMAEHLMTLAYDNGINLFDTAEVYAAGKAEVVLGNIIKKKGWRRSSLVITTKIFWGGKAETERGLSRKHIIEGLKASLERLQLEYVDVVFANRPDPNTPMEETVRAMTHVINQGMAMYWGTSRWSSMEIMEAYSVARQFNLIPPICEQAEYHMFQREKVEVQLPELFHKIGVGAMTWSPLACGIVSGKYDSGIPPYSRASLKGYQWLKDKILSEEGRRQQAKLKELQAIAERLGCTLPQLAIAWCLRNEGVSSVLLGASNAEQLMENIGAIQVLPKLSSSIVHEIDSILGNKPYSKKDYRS

Turning to `COc1cc(NC(=O)c2cccs2)cc(OC)c1`, in assay [1], the cell count came to 306. Moreover, the inhibition was -14.2% (inactive) in assay [1], -201% (inactive) in assay [3], -38.7% (inactive) in assay [7] and -64.2% (inactive) in assay [8]. The inhibition of aggregation in assay [2] is 33% (inactive). For the same compound, the nuclei count in assay [2] worked out at 82.6%; in assay [3], 96.7%. Further, the fluorescence slope in assay [4] is -0.337 (inactive). The NADPH fluorescence slope in assay [5] is -4.5e-05 (inactive). In addition, the slope in assay [6] was 0.00448 (inactive).
For `O=C(Nc1ccc(N2CCN(Cc3ccccc3Cl)CC2)cc1)c1cccnc1`, the cell count in assay [1] worked out at 630. Also, the inhibition in assay [1] is -4.2% (inactive); in assay [3] it was -27% (inactive); in assay [7] it was -23.5% (inactive); in assay [8], -14.5% (inactive). Further, in assay [2], the inhibition of aggregation is 15.2% (inactive). Further, the nuclei count came out at 65.6% in assay [2] and 102% in assay [3]. The fluorescence slope in assay [4] was -0.478 (inactive). The NADPH fluorescence slope in assay [5] was 1.4e-05 (inactive). Also, in assay [6], the slope is 0.00649 (inactive).
Turning to `Cn1cccc1Cc1nnc(SCC(=O)Nc2ccc(F)cc2F)n1-c1ccc(F)cc1`, the cell count in assay [1] turned out to be 664. In addition, the inhibition in assay [1] was -5.5% (inactive); in assay [3], -12.3% (inactive); in assay [7], 10.4% (inactive); in assay [8], 32.3% (inactive). Besides, the inhibition of aggregation in assay [2] was -16.9% (inactive). Besides, the nuclei count in assay [2] stood at 93.7%; in assay [3] it was 99.4%. For the same compound, the fluorescence slope in assay [4] was -0.546 (inactive). In addition, the NADPH fluorescence slope in assay [5] is -7.7e-05 (inactive). The slope in assay [6] was 0.00521 (inactive).
Regarding `O=C(NCC(=O)N(c1ccc2c(c1)OCCO2)C(C(=O)NC1CCCC1)c1ccco1)c1ccco1` (centres undefined), the cell count in assay [1] was found to be 245. The inhibition in assay [1] is 17.9% (inactive); in assay [3], 20.3% (inactive); in assay [7], -2.48% (inactive); in assay [8] it was -2.78% (inactive). Moreover, the inhibition of aggregation in assay [2] was -23.9% (inactive). For the same compound, the nuclei count worked out at 83.9% in assay [2] and 95.6% in assay [3]. For the same compound, the fluorescence slope in assay [4] was -0.409 (inactive). Besides, the NADPH fluorescence slope in assay [5] is 3.7e-05 (inactive). The slope in assay [6] was 0.00578 (inactive).
For the compound `CCOC(=O)c1c(NC(=O)COC(=O)c2c(C)noc2C)sc2c1CCC2`, the cell count in assay [1] was determined as 231. The inhibition is 7.8% (inactive) in assay [1], -101% (inactive) in assay [3], 14.6% (inactive) in assay [7] and 21.3% (inactive) in assay [8]. Besides, the inhibition of aggregation in assay [2] was 29.9% (inactive). In addition, the nuclei count in assay [2] is 103%; in assay [3], 109%. Moreover, the fluorescence slope in assay [4] was -0.472 (inactive). Further, the NADPH fluorescence slope in assay [5] is -1.1e-05 (inactive). In addition, the slope in assay [6] is 0.0054 (inactive).
Take `COc1cc(OC)c(C2N(C)c3ccccc3N2C)cc1OC`: the cell count in assay [1] was determined as 403. The inhibition in assay [1] is 1.7% (inactive); in assay [3], -64.6% (inactive); in assay [7], -3.76% (inactive); in assay [8], 26.3% (inactive). For the same compound, the inhibition of aggregation in assay [2] was -0.8% (inactive). Besides, the nuclei count in assay [2] amounted to 111%; in assay [3], 105%. The fluorescence slope in assay [4] is -0.502 (inactive). Besides, the NADPH fluorescence slope in assay [5] was -1.1e-05 (inactive). Besides, the slope in assay [6] was 0.00623 (inactive).
Consider `COc1ccccc1Oc1ccc(S(=O)(=O)N2CCOCC2)cc1S(=O)(=O)N1CCOCC1`, for which the cell count in assay [1] is 242. Further, the inhibition is 2.9% (inactive) in assay [1], -142% (inactive) in assay [3], 10% (inactive) in assay [7] and 1.69% (inactive) in assay [8]. In assay [2], the inhibition of aggregation is 24.3% (inactive). Also, the figures for the nuclei count in assay [2] and in assay [3] were 106% and 132%, respectively. The fluorescence slope in assay [4] is -0.377 (inactive). For the same compound, the NADPH fluorescence slope in assay [5] is 5.2e-07 (inactive). Further, the slope in assay [6] is 0.00572 (inactive).
As to `CCOn1c(=O)c(=O)n(OCc2ccccc2)c2ccccc21`, in assay [1], the cell count was found to be 355. In addition, the inhibition in assay [1] was 0.3% (inactive); in assay [3] it was -32.9% (inactive); in assay [7] it was 19.9% (inactive); in assay [8] it was 25% (inactive). For the same compound, in assay [2], the inhibition of aggregation was 13% (inactive). The nuclei count in assay [2] was 97.7%; in assay [3], 120%. The fluorescence slope in assay [4] is -0.345 (inactive). For the same compound, the NADPH fluorescence slope in assay [5] was -5.2e-05 (inactive). Moreover, the slope in assay [6] was 0.00578 (inactive).
Take `O=C(c1ccco1)N1CCN(C(=O)c2sccc2-c2ccccc2)CC1`: the cell count in assay [1] worked out at 310. Also, the inhibition in assay [1] was 20.7% (inactive); in assay [3] it was -74.7% (inactive); in assay [7], -5.94% (inactive); in assay [8], 4.34% (inactive). The inhibition of aggregation in assay [2] was 7.1% (inactive). The nuclei count in assay [2] stood at 90%; in assay [3], 115%. The fluorescence slope in assay [4] was -0.581 (inactive). The NADPH fluorescence slope in assay [5] was 2.3e-06 (inactive). Besides, the slope in assay [6] is 0.0052 (inactive).
As to `Cn1c(SCC(=O)O)nnc1C1CCCCC1`, the cell count in assay [1] was found to be 396. In addition, the inhibition is 1.6% (inactive) in assay [1], -65.8% (inactive) in assay [3], -46.6% (inactive) in assay [7] and -23.7% (inactive) in assay [8]. Moreover, the inhibition of aggregation in assay [2] was -3.7% (inactive). In addition, the nuclei count amounted to 99.2% in assay [2] and 105% in assay [3]. Also, the fluorescence slope in assay [4] is -0.515 (inactive). For the same compound, in assay [5], the NADPH fluorescence slope was -8.3e-06 (inactive). In addition, the slope in assay [6] was 0.0074 (inactive).
On to `CCc1c(C(=O)NCCc2ccc(OC)c(OC)c2)[nH]c(C)c1C(C)=O`, for which the cell count in assay [1] was 274. In addition, the inhibition in assay [1] was 2.4% (inactive); in assay [3], 5.2% (inactive); in assay [7], 17.6% (inactive); in assay [8], 16.1% (inactive). In addition, in assay [2], the inhibition of aggregation is -21.3% (inactive). In addition, the nuclei count was 107% in assay [2] and 93.4% in assay [3]. Moreover, the fluorescence slope in assay [4] was -0.34 (inactive). The NADPH fluorescence slope in assay [5] was -1.2e-05 (inactive). The slope in assay [6] is 0.00669 (inactive).
Turning to `CCCC(=O)Nc1ccccc1-c1nnn(CC(=O)Nc2ccc(OC)cc2)n1`, in assay [1], the cell count amounted to 674. Besides, the inhibition was 21.5% (inactive) in assay [1], -36.7% (inactive) in assay [3], 14.1% (inactive) in assay [7] and 13.7% (inactive) in assay [8]. In addition, the inhibition of aggregation in assay [2] is -11.7% (inactive). Also, the nuclei count in assay [2] was found to be 115%; in assay [3], 83.3%. Moreover, the fluorescence slope in assay [4] is -0.36 (inactive). For the same compound, the NADPH fluorescence slope in assay [5] is 1e-05 (inactive). Besides, the slope in assay [6] is 0.0062 (inactive).
`c1ccc(-c2noc(C3CCCCC3)n2)nc1`: the cell count in assay [1] stood at 665. Also, the inhibition was -44.9% (inactive) in assay [1], -29.2% (inactive) in assay [3], -1.58% (inactive) in assay [7] and -68.3% (inactive) in assay [8]. Moreover, the inhibition of aggregation in assay [2] is -13.4% (inactive). Also, the nuclei count in assay [2] was determined as 97.5%; in assay [3], 110%. Also, the fluorescence slope in assay [4] is -0.52 (inactive). The NADPH fluorescence slope in assay [5] is -2.4e-05 (inactive). Moreover, the slope in assay [6] is 0.00485 (inactive).
Regarding `C=CCc1ccccc1OCCCCN1CCCC1`, the cell count in assay [1] is 750. Also, the inhibition in assay [1] was -8% (inactive); in assay [3] it was -10.4% (inactive); in assay [7] it was -11.7% (inactive); in assay [8], 19.4% (inactive). Moreover, the inhibition of aggregation in assay [2] was 9.9% (inactive). The nuclei count in assay [2] turned out to be 87.9%; in assay [3], 114%. For the same compound, in assay [4], the fluorescence slope was -0.497 (inactive). Further, in assay [5], the NADPH fluorescence slope was -3.1e-05 (inactive). The slope in assay [6] was 0.00605 (inactive).

The values above are taken from PubChem BioAssay.
